“And” between values parts separate entries of the source, which are not always exact repeats. Equal values may be shown once. Records with an inconclusive call do not appear. Entries that show only a call come without a potency. Some compounds were tested as several samples or in several runs, with calls that do not always agree. The source made the active and inactive calls. Calls come from the whole dose curve; as a rule, active = well fitted curve in the direction sought with a large enough effect in the repeat runs; inconclusive = weak or mixed curves; inactive = no such curve, though single readings can be large; an effect the other way counts as inactive or inconclusive.

Sequence of Androgen receptor (Homo sapiens) (P10275 whole entry, looked up): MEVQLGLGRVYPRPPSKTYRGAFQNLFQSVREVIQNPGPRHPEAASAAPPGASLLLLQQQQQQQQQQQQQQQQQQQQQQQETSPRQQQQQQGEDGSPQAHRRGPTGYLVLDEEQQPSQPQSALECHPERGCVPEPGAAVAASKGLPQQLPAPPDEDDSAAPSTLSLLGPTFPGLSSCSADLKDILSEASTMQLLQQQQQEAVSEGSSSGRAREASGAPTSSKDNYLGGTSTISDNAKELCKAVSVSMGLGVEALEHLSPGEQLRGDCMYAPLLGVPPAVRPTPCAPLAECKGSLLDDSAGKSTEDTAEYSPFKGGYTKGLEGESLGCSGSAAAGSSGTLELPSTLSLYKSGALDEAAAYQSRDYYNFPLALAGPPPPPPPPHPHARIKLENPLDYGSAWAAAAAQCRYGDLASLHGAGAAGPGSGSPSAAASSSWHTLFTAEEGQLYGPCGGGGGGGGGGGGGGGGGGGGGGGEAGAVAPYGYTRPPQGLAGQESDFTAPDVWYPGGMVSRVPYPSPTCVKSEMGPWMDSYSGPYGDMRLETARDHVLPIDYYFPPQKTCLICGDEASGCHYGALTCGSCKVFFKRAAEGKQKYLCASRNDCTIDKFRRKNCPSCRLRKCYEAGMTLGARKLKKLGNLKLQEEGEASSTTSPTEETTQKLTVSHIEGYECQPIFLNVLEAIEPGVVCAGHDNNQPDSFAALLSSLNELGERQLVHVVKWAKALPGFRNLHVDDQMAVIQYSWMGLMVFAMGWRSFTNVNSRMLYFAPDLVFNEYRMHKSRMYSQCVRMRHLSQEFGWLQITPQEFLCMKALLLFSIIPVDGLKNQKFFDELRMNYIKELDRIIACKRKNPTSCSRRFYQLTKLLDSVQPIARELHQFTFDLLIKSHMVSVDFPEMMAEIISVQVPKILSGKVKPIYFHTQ
Sequence of Estrogen receptor (Homo sapiens) (P03372 whole entry, looked up): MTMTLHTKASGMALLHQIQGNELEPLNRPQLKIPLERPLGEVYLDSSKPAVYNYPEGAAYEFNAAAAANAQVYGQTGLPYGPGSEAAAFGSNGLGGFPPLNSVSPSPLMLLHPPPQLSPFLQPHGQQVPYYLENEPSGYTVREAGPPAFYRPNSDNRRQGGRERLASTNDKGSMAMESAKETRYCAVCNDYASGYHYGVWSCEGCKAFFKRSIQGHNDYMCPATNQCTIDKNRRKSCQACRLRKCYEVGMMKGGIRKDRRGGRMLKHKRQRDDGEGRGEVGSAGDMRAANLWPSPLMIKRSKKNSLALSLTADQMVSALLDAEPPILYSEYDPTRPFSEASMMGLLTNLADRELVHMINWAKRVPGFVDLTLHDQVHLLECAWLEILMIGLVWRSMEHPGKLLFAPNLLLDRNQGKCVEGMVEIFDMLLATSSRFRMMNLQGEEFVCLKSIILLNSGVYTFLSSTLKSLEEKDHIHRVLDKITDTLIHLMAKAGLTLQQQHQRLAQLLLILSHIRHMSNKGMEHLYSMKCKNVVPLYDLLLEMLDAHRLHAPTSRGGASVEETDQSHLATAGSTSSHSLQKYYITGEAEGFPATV

The target in one experiment is Androgen receptor (Homo sapiens) (UniProt P10275). Description: qHTS assay to identify small molecule antagonists of the androgen receptor (AR) signaling pathway using the MDA cell line in the presence of 0.5 nM R1881 (AID 1259243). Note: nearly all actives have a fitted effect of over 50% in size. Note: potency is the fitted concentration of half-maximal effect. To be noted: MDA-kb2 MMTV-luciferase, R1881 0.5 nM, 16 h; series mostly up to 92.4 µM. The essentials:
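MDA-kb2 cells (MMTV-luciferase, responsive to AR and GR) at 3,000/well, rested 5 h at 37C, 0% CO2, then given compounds plus 0.5 nM R1881 (final) for 16 hr. Luciferase read with ONE-Glo after 30 min at room temperature.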
In general terms: Quantitative high-throughput screening tests each substance at several concentrations.
For `CCO[C@H]1O[C@@H]2OC3(C)CC[C@H]4[C@H](C)CC[C@@H]([C@H]1C)[C@@]24OO3`, the Potency was 10.6 µM (active). As to `CO/N=C(/C(=O)OC)c1ccccc1COc1ccccc1C`, the Potency was 17.2 µM (active). Same read-out and setting: next, `CC(=O)NC1CCSC1=O` (stereo not drawn): “inactive”; `C/C(=C\c1ccccc1)[N+](=O)[O-]`: 12.2 µM (active).

The target in the next experiment is Estrogen receptor (Homo sapiens) (UniProt P03372). Nature of the experiment: qHTS assay to identify small molecule antagonists of the estrogen receptor alpha (ER-alpha) signaling pathway using the BG1 cell line in the presence of 0.1 nM 17-beta-estradiol (AID 1259244). Note: nearly all actives have a fitted effect of over 50% in size. To be noted: VM7Luc4E2 (BG1) ERE-luciferase, antagonist mode, 0.1 nM E2, 22 h; series mostly up to 92.4 µM. The method in brief:
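VM7Luc4E2 cells (endogenous full-length ER-alpha, 4×ERE-luciferase), kept 5 days in phenol red-free, charcoal-stripped FBS medium; 4,000 cells/well. Compounds added with 0.1 nM (final) 17beta-estradiol, 22 hr at 37C; luminescence read with ONE-Glo after 30 min.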
As for `CCO[C@H]1O[C@@H]2OC3(C)CC[C@H]4[C@H](C)CC[C@@H]([C@H]1C)[C@@]24OO3`, the Potency result was “inactive”.

Consider `CO/N=C(/C(=O)OC)c1ccccc1COc1ccccc1C`, for which the Potency result was “inactive”. Regarding `CC(=O)NC1CCSC1=O` (stereo not drawn), the Potency entry is “inactive”.

Turning to `C/C(=C\c1ccccc1)[N+](=O)[O-]`, the Potency result is “inactive”.

Test system in another experiment: not listed separately
Description: qHTS assay to identify small molecule HDAC inhibitors (AID 1259364). Note: nearly all actives have a fitted effect of over 45% in size. Note: potency is the fitted concentration of half-maximal effect. To be noted: HCT-116 HDAC-Glo I/II luminescence, 2 h; series mostly up to 92.4 µM. The method in brief: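 Wild-type HCT-116 cells, plated overnight at 37 C, exposed to compounds 2 hr at 37 C; luminogenic HDAC-Glo substrate then added 30 min at room temperature. Luminescence reports relative endogenous class I/II HDAC activity.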
On to `Cl/C=C\C[N+]12CN3CN(CN(C3)C1)C2`, for which the Potency result is “inactive”. `O=C(O)c1ccccc1C(=O)Nc1cccc2ccccc12`: the Potency result is “inactive”. Consider `O=S(=O)(Cl)c1ccccc1`, for which the Potency entry is “inactive”. As to `O=C(O)C1(c2ccc3c(c2)OC[C@H](Cc2ccc(-c4ccccc4)cc2)[C@H]3O)CCCC1`, the Potency result was “inactive”. `Clc1cccc2ccccc12`: the Potency result is “inactive”. In the case of `C=CC(C)=O`, the Potency entry was “inactive”. The same measure, in the same setting: the value for `[O-][Cl+]O` was “inactive”; that for `Nc1nc(N)nc(N)n1` was “inactive”; that for `CCO[C@H]1O[C@@H]2OC3(C)CC[C@H]4[C@H](C)CC[C@@H]([C@H]1C)[C@@]24OO3` was “inactive”. For the compound `CO/N=C(/C(=O)OC)c1ccccc1COc1ccccc1C`, the Potency result is “inactive”.

On to `CCCCOC(=O)c1ccccc1C(=O)OCc1ccccc1`, for which the Potency result is “inactive and 17.2 µM (active)”. For `C=CC(=O)OCC(C)O` (stereo not drawn), the Potency entry is “inactive”. Take `Nc1nc(=S)[nH][nH]1`: the Potency result is “inactive”. Consider `Cc1ccccc1CCl`, for which the Potency result was “inactive”.

On to `CCCCC(CC)COP(=O)(Oc1ccccc1)Oc1ccccc1` (stereo not drawn), for which the Potency entry is “inactive”.

The values are drawn from PubChem BioAssay (Tox21).
